The list is not random: actives were taken first. Their share in the collection is about 10%.
GPT2 inhibitor: inhibitors of human GPT2 alanine aminotransferase; Recombinant GPT2, coupled pyruvate oxidase/HRP Amplex Red fluorescence; Q8TD30; Potency, µM (doses to about 57.7 µM), actives largely listed as inhibitors; AID 1671188; 100,000 tested, 0.25% active; further: nearly all actives have a fitted effect of over 60% in size
Target sequence (Q8TD30 whole entry, looked up): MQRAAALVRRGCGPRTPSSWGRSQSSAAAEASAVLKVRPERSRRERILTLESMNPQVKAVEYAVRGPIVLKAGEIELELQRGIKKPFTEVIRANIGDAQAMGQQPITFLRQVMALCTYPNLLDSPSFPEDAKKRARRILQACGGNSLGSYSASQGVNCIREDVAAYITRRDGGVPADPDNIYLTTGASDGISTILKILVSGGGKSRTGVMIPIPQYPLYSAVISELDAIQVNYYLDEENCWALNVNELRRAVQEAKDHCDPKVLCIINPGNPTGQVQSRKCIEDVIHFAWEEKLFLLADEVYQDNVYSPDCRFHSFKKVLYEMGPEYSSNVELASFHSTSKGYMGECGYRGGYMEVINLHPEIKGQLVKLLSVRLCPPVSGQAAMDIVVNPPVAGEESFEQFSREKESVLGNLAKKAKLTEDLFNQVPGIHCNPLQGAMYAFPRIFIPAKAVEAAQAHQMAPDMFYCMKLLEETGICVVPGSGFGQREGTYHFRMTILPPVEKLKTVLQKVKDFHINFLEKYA
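Inhibition is scored from Amplex Red fluorescence generated when pyruvate oxidase and HRP act on pyruvate released by GPT2. Reactions contain 10ng/uL enzyme, 250uM a-KG and 2mM L-alanine and run 30 min at room temperature.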
FLuc inh: Photinus pyralis luciferase inhibition | 76,000 tested, 2.5% active | Potency, µM (series often up to 115 µM), usual class: inhibitors | P08659 | purified P. pyralis luciferase, luminescence, biochemical | AID 1347043; further: nearly all actives have a fitted effect of over 65% in size
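FLuc 10nM, D-luciferin 10uM, ATP 10uM, Mg acetate 10mM, Tris acetate pH 7.5, Tween/BSA; cpd qHTS; enzyme added last; CCD luminescence.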
HEK293 tox: cytotoxic compounds in HEK 293 cells. HEK 293 viability, ATP luminescence (CellTiter-Glo), 48-72 h. Potency, µM (series often up to 115 µM), most hits filed as inhibitors. 94,000 tested, 6.6% active. AID 1345083; further: nearly all actives have a fitted effect of over 60% in size
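qHTS cytotoxicity; HEK 293, 250 cells/well; compound pinned; 48 or 72 hr, 37 degree Celsius, 5% CO2, 95% humidity; CellTiter-Glo, 10 min RT; luminescence (ATP).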
3T3 cytotox: cytotoxic compounds in NIH 3T3 cells. 94,000 tested, 4.3% active. Potency, µM (highest dose often 96.7 µM), hits mostly inhibitors. AID 1345082. NIH 3T3 viability, CellTiter-Glo ATP luminescence, 48-72 h; further: nearly all actives have a fitted effect of over 55% in size
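Mouse fibroblast NIH 3T3 cells, 400 per well, received compound via pintool and were incubated for 48 or 72 hr prior to CellTiter-Glo ATP luminescence measurement.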
NPR1 antag: antagonists of human natriuretic peptide receptor Npr1 | 76,000 tested, 1.6% active | Potency, µM (top dose mostly 46.3 µM), hits mostly inhibitors | HEK293 hNpr1 GloSensor cGMP, ANP-stimulated luminescence; calls by dose curve; further: nearly all actives have a fitted effect of over 60% in size
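Compound pre-incubated 30 min at room temperature on GloSensor-loaded HEK293 cells stably carrying hNpr1 and the pGS-40F cGMP biosensor. Stimulation uses hNppA at 0.1 nM final; luminescence is taken at baseline and 20 min post-agonist.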
Large screens that a line does not name were inactive; ! = repeats disagree. Unless noted, the call rests on the fitted dose curve; in most records, active means well fitted curve in the direction sought with a large enough effect; inconclusive means small, poorly fitted or top-dose-only effect, or another doubt; inactive means no such curve, though single readings can be large; an effect the other way counts as inactive or inconclusive.

CCNc1cc(N2CCC(CCC(=O)Nc3cc(C)ccc3OC)CC2)ncn1	FLuc inh inconclusive, HEK293 tox inconclusive, 3T3 cytotox inconclusive
O=C(Nc1ccc(F)c(Cl)c1)c1cc2n(n1)CC(c1ccc(Cl)cc1)OC2 (centres undefined)	HEK293 tox inconclusive, 3T3 cytotox inconclusive, NPR1 antag inconclusive
Cc1nn(-c2ccccc2)c2c1C(C(C)C)N(C1CN(C(=O)c3cccc(Cl)c3)C1)C2=O (centres undefined)	HEK293 tox inconclusive (no result: GPT2 inhibitor, FLuc inh, NPR1 antag)
COc1cccc(CN2CCC[C@@H](O)[C@H](NC(=O)c3ccc(OCc4ccccc4)cc3)C2)c1	HEK293 tox inconclusive, 3T3 cytotox 35.5µM
Cc1nn(-c2ccccc2)c2c1C(C(C)C)N(C1CCCN(C(=O)C3CCCC3)C1)C2=O (centres undefined)	none (no result: GPT2 inhibitor, FLuc inh, NPR1 antag)
Cc1cccc(-c2cccc(CN3CCCC(C(=O)N4CCN(C)CC4)C3)c2)c1 (centres undefined)	HEK293 tox 25µM, 3T3 cytotox inconclusive (no result: FLuc inh, NPR1 antag)
Cc1c(-c2ccccc2F)[nH]c2ccc(CNC(=O)CCN3CCCC3=O)cc12	FLuc inh 28µM, HEK293 tox inconclusive
O=[N+]([O-])c1cccc(-c2noc([C@@H]3Cc4nc[nH]c4CN3Cc3ccc(F)cc3)n2)c1	HEK293 tox 50µM, 3T3 cytotox inconclusive, NPR1 antag inconclusive
Cc1cc(CN(C)c2cc(C3CC(N)C3)nc(N)n2)no1 (centres undefined)	none
COc1ccccc1CNC(=O)c1cc2c(N(C)Cc3ccccc3)nc(C)cn2n1	HEK293 tox inconclusive, 3T3 cytotox inconclusive
O=C(c1ccc2nc[nH]c2c1)N1CCCN(c2cc(-c3ccc(Cl)cc3)[nH]n2)CC1	none
COCCCNc1ncccc1-c1cc(-c2ccccc2)nc2c(C)noc12	HEK293 tox 112µM, 3T3 cytotox inconclusive
CCNC(=O)N1C[C@@H](F)[C@@H](OCc2nc3ccc(C)cc3[nH]2)C1	FLuc inh 63µM
COc1ccccc1Nc1ccnc(N2CCN(C(=O)NC(C)C)CC2)n1	HEK293 tox inconclusive, 3T3 cytotox inconclusive (no result: FLuc inh, NPR1 antag)
COc1cccc(C(C)N(C)Cc2nc(Cc3cccc(F)c3)no2)c1 (centres undefined)	HEK293 tox inconclusive, 3T3 cytotox inconclusive
Cn1ncc2c(C(=O)Nc3cccnc3)cc(-c3ccccc3C(F)(F)F)nc21	none (no result: GPT2 inhibitor, FLuc inh, NPR1 antag)
Cc1ccc(C(=O)N2CC(N3C(=O)c4c(c(C)nn4-c4ccccc4)C3C)C2)cc1 (centres undefined)	none (no result: GPT2 inhibitor, FLuc inh, NPR1 antag)
O=C(c1ccccc1Cl)N1CCCC(c2nn(-c3cccc(Cl)c3)c(=O)[nH]2)C1 (centres undefined)	HEK293 tox 35.5µM, 3T3 cytotox 35.5µM
CC(C)C(=O)N1CCC(CCOc2ccccc2F)C1 (centres undefined)	HEK293 tox inconclusive, 3T3 cytotox inconclusive
CC1(C(=O)NCC2CC2)CCCc2cnc(Nc3ccccc3)nc21 (centres undefined)	HEK293 tox inconclusive, 3T3 cytotox inconclusive
Cc1ccsc1C(=O)N1CCC2(CC1)NCCc1c2[nH]c2ccccc12	HEK293 tox 45µM
FC(F)(F)c1cc(Nc2cnc3ccc(N4CCOCC4)nn23)ccc1Cl	GPT2 inhibitor inconclusive, HEK293 tox 79µM, 3T3 cytotox inconclusive, NPR1 antag inconclusive
Cc1ccc(NC(=O)C2CCN(C(=O)c3ncn4c3COC(c3ccc(F)cc3)C4)CC2)cc1Cl (centres undefined)	FLuc inh 28µM, HEK293 tox inconclusive, 3T3 cytotox inconclusive
CN(CC1CCOCC1)C(=O)CCCc1ccccc1	FLuc inh 40µM
Cc1ccc(S(=O)(=O)N2CC[C@H](c3nc4ccccc4[nH]3)C2)cc1	HEK293 tox inconclusive, 3T3 cytotox 89.1µM
Cc1csc(NC(=O)c2nc3c(o2)CCN(CC2CC2)CC3)n1	FLuc inh 18µM, 3T3 cytotox inconclusive
C[C@@H]1CN(S(=O)(=O)c2ccccc2)CC[C@@]1(O)C1CCOCC1	none
Cc1ccc(C(=O)NCCn2ccn3nc(-c4cc(C)ccc4C)cc3c2=O)cc1	HEK293 tox inconclusive
Cc1noc(C2CCCCCN2C(=O)Nc2ccccc2)n1 (centres undefined)	none
Cc1cccc2c1CC[C@H](CN1CCC(c3c(Cl)cccc3Cl)CC1)C[C@@H]2O	none (no result: FLuc inh, HEK293 tox, 3T3 cytotox, NPR1 antag)
CCN1c2cc(C(=O)N3CCN(c4cccc(C)c4)CC3)ccc2C(=O)N2CCCCC21 (centres undefined)	HEK293 tox inconclusive, 3T3 cytotox inconclusive
COc1cccc(-c2cc3c(=O)n(CCNC(=O)c4ccoc4)ccn3n2)c1	FLuc inh inconclusive, HEK293 tox 45µM
COC(=O)c1ccc2nc(CO[C@H]3CN(Cc4cccnc4)C[C@H]3F)[nH]c2c1	none
Cc1noc2c(-c3cccc(O)c3)cc(-c3ccccc3)nc12	HEK293 tox 50µM, 3T3 cytotox 28µM
CC1=C[C@@H](CNC(=O)C2CC2)[C@H](C(C)C)C[C@H]1Cc1nnc(-c2ccccc2F)o1	HEK293 tox 63.1µM, 3T3 cytotox 100µM
COc1cccc(CN(C)C(C)c2cccs2)c1 (centres undefined)	none
COc1cccc(CNC(=O)CCC2CCN(C(=O)c3ccccc3)CC2)c1OC	none
CCOC(=O)c1cccc(NC(=O)N2CC[C@@H](CC(=O)Nc3ccccc3)[C@@H](CC)C2)c1	none
O=C(c1ccc(Cl)cc1)N1CC2(CCCN(Cc3cccnc3)C2)Cc2ccccc21 (centres undefined)	HEK293 tox 39.8µM, 3T3 cytotox inconclusive (no result: FLuc inh, NPR1 antag)
COc1ccc2[nH]c3c(c2c1)CCNC31CCN(C(=O)c2cnc(C)cn2)CC1	HEK293 tox inconclusive
CC1=C[C@@H](CNC(=O)c2cnccn2)[C@H](C(C)C)C[C@H]1Cc1nc2ccc(F)cc2[nH]1	HEK293 tox 71µM, 3T3 cytotox 112µM, NPR1 antag inconclusive
O=C(NCC(F)(F)F)C1CCN(Cc2ccccc2-c2ccccc2F)CC1	none (no result: GPT2 inhibitor, FLuc inh, NPR1 antag)
COc1ccccc1CN1CC[C@H](c2nnc(Cc3c[nH]c4ccccc34)o2)C1	HEK293 tox 89.1µM, 3T3 cytotox inconclusive
CC1=C[C@@H](CNC(=O)c2cnccn2)[C@H](C(C)C)C[C@H]1Cc1nc2ccc(C)cc2[nH]1	HEK293 tox 32µM, 3T3 cytotox inconclusive, NPR1 antag inconclusive
O=C(NC1CCCN(c2cc(N3CCCC3)ncn2)C1)c1ccccn1 (centres undefined)	none
Cc1ccc(Nc2ccnc(N3CCCN(C(=O)Cc4cccc(Cl)c4)C3)n2)cc1	HEK293 tox 12.6µM, 3T3 cytotox 28.2µM (no result: FLuc inh, NPR1 antag)
COc1ccccc1CN1CCNc2cc(Nc3ccccc3)ncc2C1	FLuc inh inconclusive, HEK293 tox 35.5µM, 3T3 cytotox 35.5µM
COc1cc(-c2nc3c([nH]2)CC(c2ccccc2OC)CNC3=O)ccc1O (centres undefined)	GPT2 inhibitor inconclusive, HEK293 tox inconclusive, 3T3 cytotox inconclusive
CCOc1ccc(Cl)cc1CN(C)c1cc(C2CC(O)C2)nc(N)n1 (centres undefined)	HEK293 tox 39.8µM, 3T3 cytotox 31.6µM, NPR1 antag inconclusive
O=C(NCc1ccccc1F)C1CCCN(Cc2cccc(-c3cccs3)c2)C1 (centres undefined)	HEK293 tox 44.7µM, 3T3 cytotox 39.8µM (no result: GPT2 inhibitor, FLuc inh, NPR1 antag)
O=C(NC1CCCCC1)N1CCc2nnc(C3CC3)n2CC1	none
Cc1cccc(OCC(=O)c2ccc3c(c2)N(CC(=O)N(C)Cc2ccccc2)C(=O)CO3)c1	HEK293 tox 22µM, 3T3 cytotox inconclusive
FC(F)Oc1cccc(CNC2CCC3(CCNCC3)CC2)c1	HEK293 tox 50.1µM, 3T3 cytotox inconclusive
O=C(c1ccsc1)N1CCC2(CCC2N2CCOCC2)CC1 (centres undefined)	none (no result: FLuc inh, NPR1 antag)
